Common to all, as to assay: DAPPL (digital affinity profiling via proximity ligation, sequencing); 10 mM Tris-HCl pH 7.5, 50 mM NaCl, 1 mM DTT, 4% glycerol, room temperature, 30 min; GST-TFs on glutathione beads, 16-mer random dsDNA library, 0.1% formaldehyde crosslink after washing; high values mean tight binding
Conditions in all cases: protein: recombinant; tags: N-terminal GST; dsDNA, one strand shown

One assay addresses T1, ERF (Homo sapiens, UniProt P50548 1-548).
T1 sequence: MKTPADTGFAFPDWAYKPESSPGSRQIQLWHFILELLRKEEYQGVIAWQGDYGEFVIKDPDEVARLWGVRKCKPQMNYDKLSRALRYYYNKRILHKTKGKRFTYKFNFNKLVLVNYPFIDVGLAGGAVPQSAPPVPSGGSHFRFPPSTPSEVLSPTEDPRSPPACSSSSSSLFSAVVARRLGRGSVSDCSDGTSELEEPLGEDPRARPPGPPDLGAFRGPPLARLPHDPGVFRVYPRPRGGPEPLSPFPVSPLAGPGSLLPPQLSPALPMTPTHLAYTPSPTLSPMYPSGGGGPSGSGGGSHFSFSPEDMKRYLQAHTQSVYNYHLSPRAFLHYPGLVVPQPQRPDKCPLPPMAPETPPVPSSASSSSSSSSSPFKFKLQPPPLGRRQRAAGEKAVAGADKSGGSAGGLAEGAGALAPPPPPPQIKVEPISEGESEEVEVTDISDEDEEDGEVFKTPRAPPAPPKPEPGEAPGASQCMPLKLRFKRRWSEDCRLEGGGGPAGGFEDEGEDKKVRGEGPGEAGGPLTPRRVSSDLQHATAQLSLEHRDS
The method in brief:
(§1)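 In yeast, human transcription factors were expressed with a GST fusion, then pulled down on glutathione beads and given DNA barcodes. Pooled with a tag-only sample, they were exposed to 200 nmole of a 16-mer random double-stranded DNA library (Tris/NaCl/DTT/glycerol buffer, room temperature, 30 min), washed, crosslinked with 0.1% formaldehyde, proximity-ligated using BsaI/T4 ligase for 1 h at 37 °C, PCR-amplified and read on an Illumina NextSeq500. Each hexamer's frequency of reads for a factor, divided by the matching frequency for the tag-only sample, gives the binding signal.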

The next assay concerns the target T2, ETV3L (Homo sapiens, UniProt Q6ZN32 1-361).
T2 sequence: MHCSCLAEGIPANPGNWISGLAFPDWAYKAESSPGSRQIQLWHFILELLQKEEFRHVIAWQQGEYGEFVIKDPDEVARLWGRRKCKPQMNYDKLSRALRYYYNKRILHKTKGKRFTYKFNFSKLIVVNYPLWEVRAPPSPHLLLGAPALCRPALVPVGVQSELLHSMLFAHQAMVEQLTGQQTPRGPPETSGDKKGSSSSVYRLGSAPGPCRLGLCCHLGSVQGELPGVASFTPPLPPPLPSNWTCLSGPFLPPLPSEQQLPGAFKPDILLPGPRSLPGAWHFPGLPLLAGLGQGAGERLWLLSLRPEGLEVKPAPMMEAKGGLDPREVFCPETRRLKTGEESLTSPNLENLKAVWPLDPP
Put shortly:
as §1

The next assay has as its target T3, ETS2 (Homo sapiens, UniProt P15036 1-469).
T3 sequence: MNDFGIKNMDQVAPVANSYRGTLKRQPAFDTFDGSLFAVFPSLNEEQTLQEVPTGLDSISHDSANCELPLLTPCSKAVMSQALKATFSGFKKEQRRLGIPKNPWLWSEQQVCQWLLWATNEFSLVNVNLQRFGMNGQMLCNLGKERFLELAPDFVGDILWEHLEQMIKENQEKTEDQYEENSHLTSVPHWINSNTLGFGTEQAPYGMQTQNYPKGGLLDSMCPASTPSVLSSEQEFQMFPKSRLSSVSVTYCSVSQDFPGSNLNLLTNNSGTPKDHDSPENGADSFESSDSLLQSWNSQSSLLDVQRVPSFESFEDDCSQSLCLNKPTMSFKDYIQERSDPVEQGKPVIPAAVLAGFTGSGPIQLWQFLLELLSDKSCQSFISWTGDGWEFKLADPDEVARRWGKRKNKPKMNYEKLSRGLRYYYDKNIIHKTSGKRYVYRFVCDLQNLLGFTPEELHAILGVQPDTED
The method in brief: as §1

The target in another assay is T4, SPDEF (Homo sapiens, UniProt O95238 1-335).
T4 sequence: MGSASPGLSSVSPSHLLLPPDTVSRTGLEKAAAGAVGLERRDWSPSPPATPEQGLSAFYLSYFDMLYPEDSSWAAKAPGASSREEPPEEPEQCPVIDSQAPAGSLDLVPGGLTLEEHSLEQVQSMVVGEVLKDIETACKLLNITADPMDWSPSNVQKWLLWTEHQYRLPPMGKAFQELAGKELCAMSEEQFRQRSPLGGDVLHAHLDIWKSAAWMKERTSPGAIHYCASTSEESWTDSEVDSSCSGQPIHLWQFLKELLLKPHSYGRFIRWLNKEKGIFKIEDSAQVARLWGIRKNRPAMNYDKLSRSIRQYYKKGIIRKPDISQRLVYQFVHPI
Put shortly:
as §1

Another assay has as its target T5, ETV7 (Homo sapiens, UniProt Q9Y603 1-341).
T5 sequence: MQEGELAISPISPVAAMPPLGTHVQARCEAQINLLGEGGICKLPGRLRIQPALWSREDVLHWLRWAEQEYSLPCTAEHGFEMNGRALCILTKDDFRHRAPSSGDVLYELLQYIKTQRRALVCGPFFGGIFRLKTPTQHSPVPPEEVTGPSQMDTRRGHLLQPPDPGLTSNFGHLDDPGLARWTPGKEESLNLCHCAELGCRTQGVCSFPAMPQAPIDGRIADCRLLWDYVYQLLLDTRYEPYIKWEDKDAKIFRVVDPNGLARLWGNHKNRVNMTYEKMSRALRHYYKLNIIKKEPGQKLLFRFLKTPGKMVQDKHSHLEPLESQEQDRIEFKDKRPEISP
Put shortly:
as §1

Another assay concerns the target T6, ETV3 (Homo sapiens, UniProt P41162-2 1-143).
T6 sequence: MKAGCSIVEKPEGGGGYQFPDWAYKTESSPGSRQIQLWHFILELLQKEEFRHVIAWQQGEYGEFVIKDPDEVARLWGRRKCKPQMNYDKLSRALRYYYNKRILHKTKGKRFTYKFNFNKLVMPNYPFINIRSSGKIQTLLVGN
Put shortly: as §1

In the next assay the target is ETV6 (Homo sapiens, UniProt P41212 1-452). The method in brief:
as §1

Sequence of ETV6 (P41212 whole entry): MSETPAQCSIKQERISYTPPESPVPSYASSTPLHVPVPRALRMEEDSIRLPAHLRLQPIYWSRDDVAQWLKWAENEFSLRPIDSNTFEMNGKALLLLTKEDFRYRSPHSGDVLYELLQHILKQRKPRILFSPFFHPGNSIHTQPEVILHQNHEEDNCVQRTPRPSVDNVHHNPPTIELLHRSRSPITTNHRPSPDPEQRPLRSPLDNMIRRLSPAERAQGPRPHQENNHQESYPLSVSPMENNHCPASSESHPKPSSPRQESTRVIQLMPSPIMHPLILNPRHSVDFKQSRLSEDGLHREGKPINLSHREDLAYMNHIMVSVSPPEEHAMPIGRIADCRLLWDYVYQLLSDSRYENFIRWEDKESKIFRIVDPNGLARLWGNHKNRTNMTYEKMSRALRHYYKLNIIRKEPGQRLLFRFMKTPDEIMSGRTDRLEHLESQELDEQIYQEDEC

On to TTACGC, for which the binding signal with ERF is 1.15 fold enrichment (6-mer frequency, TF over GST control); with ETV3L, 1.05 fold enrichment (6-mer frequency, TF over GST control); with ETS2, 1.1 fold enrichment (6-mer frequency, TF over GST control); in the assay with SPDEF, 1.08 fold enrichment (6-mer frequency, TF over GST control); in the assay with ETV7 it was 1.02 fold enrichment (6-mer frequency, TF over GST control); with ETV3 it was 1.16 fold enrichment (6-mer frequency, TF over GST control). Besides, the binding signal with ETV6 is 1.11 fold enrichment (6-mer frequency, TF over GST control).
As to CGAGCT, the binding signal in the assay with ERF is 1.09 fold enrichment (6-mer frequency, TF over GST control); with ETV3L it was 1.02 fold enrichment (6-mer frequency, TF over GST control); in the assay with ETS2 it was 1.07 fold enrichment (6-mer frequency, TF over GST control); with SPDEF, 1.04 fold enrichment (6-mer frequency, TF over GST control); in the assay with ETV7, 1.02 fold enrichment (6-mer frequency, TF over GST control); in the assay with ETV3, 1.06 fold enrichment (6-mer frequency, TF over GST control). Further, in the assay with ETV6, the binding signal was 1.01 fold enrichment (6-mer frequency, TF over GST control).
As for GGTGTT, the binding signal in the assay with ERF is 1.14 fold enrichment (6-mer frequency, TF over GST control); in the assay with ETV3L, 1.07 fold enrichment (6-mer frequency, TF over GST control); with ETS2 it was 1.08 fold enrichment (6-mer frequency, TF over GST control); with SPDEF, 1.1 fold enrichment (6-mer frequency, TF over GST control); with ETV7, 1.01 fold enrichment (6-mer frequency, TF over GST control); with ETV3 it was 1.05 fold enrichment (6-mer frequency, TF over GST control). In addition, the binding signal with ETV6 was 1.1 fold enrichment (6-mer frequency, TF over GST control).
In the case of TCGATA, the binding signal is 1.24 fold enrichment (6-mer frequency, TF over GST control) with ERF; 1.13 fold enrichment (6-mer frequency, TF over GST control) with ETV3L; 1.06 fold enrichment (6-mer frequency, TF over GST control) with ETS2; 1.07 fold enrichment (6-mer frequency, TF over GST control) with SPDEF; 1.07 fold enrichment (6-mer frequency, TF over GST control) in the assay with ETV7; 1.11 fold enrichment (6-mer frequency, TF over GST control) with ETV3. Also, in the assay with ETV6, the binding signal is 1.01 fold enrichment (6-mer frequency, TF over GST control).
For the sequence GCCAAT, the binding signal with ERF was 1.11 fold enrichment (6-mer frequency, TF over GST control); with ETV3L it was 1.05 fold enrichment (6-mer frequency, TF over GST control); with ETS2, 1.06 fold enrichment (6-mer frequency, TF over GST control); with SPDEF it was 1.07 fold enrichment (6-mer frequency, TF over GST control); with ETV7, 1.06 fold enrichment (6-mer frequency, TF over GST control); in the assay with ETV3, 1.1 fold enrichment (6-mer frequency, TF over GST control).
As to TGACTA, the binding signal in the assay with ERF was 1.14 fold enrichment (6-mer frequency, TF over GST control); in the assay with ETV3L it was 1.08 fold enrichment (6-mer frequency, TF over GST control); with ETS2, 1.04 fold enrichment (6-mer frequency, TF over GST control); in the assay with SPDEF, 1.08 fold enrichment (6-mer frequency, TF over GST control); in the assay with ETV7, 1.07 fold enrichment (6-mer frequency, TF over GST control); with ETV3, 1.05 fold enrichment (6-mer frequency, TF over GST control). Further, in the assay with ETV6, the binding signal is 1.15 fold enrichment (6-mer frequency, TF over GST control).
For the sequence CAACCA, the binding signal was 1.14 fold enrichment (6-mer frequency, TF over GST control) with ERF; 1.05 fold enrichment (6-mer frequency, TF over GST control) with ETV3L; 1.1 fold enrichment (6-mer frequency, TF over GST control) with ETS2; 1.09 fold enrichment (6-mer frequency, TF over GST control) in the assay with SPDEF; 1.04 fold enrichment (6-mer frequency, TF over GST control) in the assay with ETV7; 1.1 fold enrichment (6-mer frequency, TF over GST control) with ETV3. For the same sequence, the binding signal in the assay with ETV6 is 1.03 fold enrichment (6-mer frequency, TF over GST control).
As for GGCCTC, the binding signal is 1.12 fold enrichment (6-mer frequency, TF over GST control) with ERF; 1.12 fold enrichment (6-mer frequency, TF over GST control) with ETV3L; 1.09 fold enrichment (6-mer frequency, TF over GST control) in the assay with ETS2; 1.08 fold enrichment (6-mer frequency, TF over GST control) with SPDEF; 1.05 fold enrichment (6-mer frequency, TF over GST control) in the assay with ETV7; 1.1 fold enrichment (6-mer frequency, TF over GST control) with ETV3. In addition, the binding signal with ETV6 is 1.09 fold enrichment (6-mer frequency, TF over GST control).
Regarding TACTGA, the binding signal in the assay with ERF was 1.17 fold enrichment (6-mer frequency, TF over GST control); with ETV3L it was 1.13 fold enrichment (6-mer frequency, TF over GST control); with ETS2 it was 1.1 fold enrichment (6-mer frequency, TF over GST control); with SPDEF, 1.14 fold enrichment (6-mer frequency, TF over GST control); in the assay with ETV7, 1.01 fold enrichment (6-mer frequency, TF over GST control); in the assay with ETV3, 1.11 fold enrichment (6-mer frequency, TF over GST control).
Turning to ACAGAT, the binding signal with ERF is 1.06 fold enrichment (6-mer frequency, TF over GST control); with ETV3L, 1.01 fold enrichment (6-mer frequency, TF over GST control); with ETS2, 1.03 fold enrichment (6-mer frequency, TF over GST control); with SPDEF, 1.05 fold enrichment (6-mer frequency, TF over GST control); with ETV7 it was 1.12 fold enrichment (6-mer frequency, TF over GST control); with ETV3 it was 1.02 fold enrichment (6-mer frequency, TF over GST control).
With GCACGC, the binding signal with ERF is 1.09 fold enrichment (6-mer frequency, TF over GST control); in the assay with ETV3L, 1.07 fold enrichment (6-mer frequency, TF over GST control); in the assay with ETS2, 1 fold enrichment (6-mer frequency, TF over GST control); with SPDEF it was 1.04 fold enrichment (6-mer frequency, TF over GST control); with ETV7, 1.07 fold enrichment (6-mer frequency, TF over GST control); with ETV3, 1.14 fold enrichment (6-mer frequency, TF over GST control). Further, in the assay with ETV6, the binding signal was 1.07 fold enrichment (6-mer frequency, TF over GST control).
As to CGCTTG, the binding signal was 1.06 fold enrichment (6-mer frequency, TF over GST control) with ERF; 1.01 fold enrichment (6-mer frequency, TF over GST control) with ETV3L; 1.22 fold enrichment (6-mer frequency, TF over GST control) with ETS2; 1.09 fold enrichment (6-mer frequency, TF over GST control) in the assay with SPDEF; 1.01 fold enrichment (6-mer frequency, TF over GST control) with ETV7; 1.06 fold enrichment (6-mer frequency, TF over GST control) in the assay with ETV3. Also, the binding signal with ETV6 was 1.11 fold enrichment (6-mer frequency, TF over GST control).

The values above are taken from PMC7862700, “An all-to-all approach to the identification of sequence-specific readers for epigenetic DNA modifications on cytosine”.
